Reference: PubChem BioAssay AID1159580 (chemical genetic matrix, 2015)
Screen size: about 5,500 compounds; about 2,000 (36%) were called active. Inconclusive results (about 18%) are left out. The list shows a part of the results. Values without a mark were called inactive. No stated cut-off is given here; in the data, active means normalized growth mostly below about 0.91 (no sharp cut-off); inconclusive means no clear call, values can overlap the other calls; inactive means mostly above about 0.92.

Assay: chemical genetic growth profiling, strain panel (AID 1159580);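 further: tested at 20 µM; growth read once vehicle control cultures reached saturation at 30 °C; 1 = growth at the plate median or of vehicle wells; lower values mean less growth of the strain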
Conditions: growth OD

Question: Which normalized growth (S. cerevisiae deletion strains, locus YJR066W, strain TOR1, hits give low values) does the source give for `CC[C@@H](C(=O)[C@@H](C)[C@@H](O)[C@H](C)[C@@H]1O[C@@H]([C@@H](CC)C(=O)O)CC[C@@H]1C)[C@H]1OC2(C=C[C@@H](O)[C@]3(CC[C@@](C)([C@H]4CC[C@](O)(CC)[C@H](C)O4)O3)O2)[C@H](C)C[C@@H]1C` (some centres undefined) here?
Answer: 0.237 (active)

Question: And the normalized growth (S. cerevisiae deletion strains, locus YKL009W, strain mrt4, hits give low values)?
Answer: 0.934

Question: What about the normalized growth (S. cerevisiae deletion strains, locus YKL068W, hits give low values) of the same compound?
Answer: 1.02

Question: What about the normalized growth (S. cerevisiae deletion strains, locus YKL085W, strain MDH1 (second series), hits give low values) of the same compound?
Answer: 0.812 (active)

Question: And the normalized growth (S. cerevisiae deletion strains, locus YKL085W, strain MDH1, hits give low values)?
Answer: 0.812 (active)

Question: And the normalized growth (S. cerevisiae deletion strains, locus YKL160W, strain elf1, hits give low values)?
Answer: 0.879 (active)

Question: What about the normalized growth (S. cerevisiae deletion strains, locus YKL190W, strain CNB1, hits give low values) of the same compound?
Answer: 0.925

Question: And the normalized growth (S. cerevisiae deletion strains, locus YKR001C, strain vps1, hits give low values)?
Answer: 0.108 (active)

Question: And the normalized growth (S. cerevisiae deletion strains, locus YKR026C, strain gcn3, hits give low values)?
Answer: 0.933

Question: And the normalized growth (S. cerevisiae deletion strains, locus YKR091W, strain srl3, hits give low values)?
Answer: 0.937

Question: What about the normalized growth (S. cerevisiae deletion strains, locus YLL001W, strain dnm1, hits give low values) of the same compound?
Answer: 0.833 (active)

Question: What about the normalized growth (S. cerevisiae deletion strains, locus YLL026W, hits give low values) of the same compound?
Answer: 0.892 (active)

Question: And the normalized growth (S. cerevisiae deletion strains, locus YLL041C, strain sdh2, hits give low values)?
Answer: 0.926 (active)

Question: And the normalized growth (S. cerevisiae deletion strains, locus YLR027C, strain aat2, hits give low values)?
Answer: 0.858 (active)

Question: And the normalized growth (S. cerevisiae deletion strains, locus YLR039C, strain RIC1, hits give low values)?
Answer: 0.294 (active)

Question: And the normalized growth (S. cerevisiae deletion strains, locus YLR058C, strain SHM2, hits give low values)?
Answer: 0.935

Question: And the normalized growth (S. cerevisiae deletion strains, locus YLR102C, strain apc9, hits give low values)?
Answer: 0.905 (active)

Question: And the normalized growth (S. cerevisiae deletion strains, locus YLR113W, strain HOG1, hits give low values)?
Answer: 0.176 (active)

Question: And the normalized growth (S. cerevisiae deletion strains, locus YLR221C, strain rsa3, hits give low values)?
Answer: 0.856 (active)

Question: And the normalized growth (S. cerevisiae deletion strains, locus YLR258W, strain gsy2, hits give low values)?
Answer: 0.842 (active)

Question: And the normalized growth (S. cerevisiae deletion strains, locus YLR262C, strain YPT6 (second series), hits give low values)?
Answer: 0.662 (active)

Question: And the normalized growth (S. cerevisiae deletion strains, locus YLR262C, strain YPT6, hits give low values)?
Answer: 0.183 (active)

Question: And the normalized growth (S. cerevisiae deletion strains, locus YLR268W, strain sec22, hits give low values)?
Answer: 0.843 (active)

Question: What about the normalized growth (S. cerevisiae deletion strains, locus YLR320W, strain mms22, hits give low values) of the same compound?
Answer: 0.928

Question: What about the normalized growth (S. cerevisiae deletion strains, locus YLR330W, strain CHS5, hits give low values) of the same compound?
Answer: 0.927

Question: What about the normalized growth (S. cerevisiae deletion strains, locus YLR342W, strain FKS1 (second series), hits give low values) of the same compound?
Answer: 0.821

Question: What about the normalized growth (S. cerevisiae deletion strains, locus YLR342W, strain FKS1, hits give low values) of the same compound?
Answer: 0.852 (active)

Question: And the normalized growth (S. cerevisiae deletion strains, locus YLR357W, strain rsc2, hits give low values)?
Answer: 0.988

Question: And the normalized growth (S. cerevisiae deletion strains, locus YLR370C, strain arc18, hits give low values)?
Answer: 0.608 (active)

Question: What about the normalized growth (S. cerevisiae deletion strains, locus YLR371W, strain rom2, hits give low values) of the same compound?
Answer: 0.624 (active)

Question: What about the normalized growth (S. cerevisiae deletion strains, locus YLR384C, strain iki3, hits give low values) of the same compound?
Answer: 0.954

Question: What about the normalized growth (S. cerevisiae deletion strains, locus YLR418C, strain cdc73, hits give low values) of the same compound?
Answer: 0.681 (active)

Question: And the normalized growth (S. cerevisiae deletion strains, locus YML016C, strain PPZ1, hits give low values)?
Answer: 0.978

Question: And the normalized growth (S. cerevisiae deletion strains, locus YML032C, strain rad52, hits give low values)?
Answer: 0.882 (active)

Question: What about the normalized growth (S. cerevisiae deletion strains, locus YML120C, strain ndi1, hits give low values) of the same compound?
Answer: 0.847 (active)

Question: What about the normalized growth (S. cerevisiae deletion strains, locus YML124C, strain tub3, hits give low values) of the same compound?
Answer: 0.887 (active)

Question: And the normalized growth (S. cerevisiae deletion strains, locus YMR058W, strain fet3, hits give low values)?
Answer: 0.908

Question: And the normalized growth (S. cerevisiae deletion strains, locus YMR078C, strain ctf18, hits give low values)?
Answer: 0.937

Question: What about the normalized growth (S. cerevisiae deletion strains, locus YMR125W, strain sto1, hits give low values) of the same compound?
Answer: 0.932

Question: And the normalized growth (S. cerevisiae deletion strains, locus YMR129W, hits give low values)?
Answer: 0.937

Question: And the normalized growth (S. cerevisiae deletion strains, locus YMR205C, strain PFK2, hits give low values)?
Answer: 0.79 (active)

Question: What about the normalized growth (S. cerevisiae deletion strains, locus YMR223W, strain ubp8, hits give low values) of the same compound?
Answer: 0.838 (active)

Question: What about the normalized growth (S. cerevisiae deletion strains, locus YMR231W, strain pep5, hits give low values) of the same compound?
Answer: 0.0726 (active)

Question: What about the normalized growth (S. cerevisiae deletion strains, locus YMR307W, strain GAS1, hits give low values) of the same compound?
Answer: 0.801

Question: And the normalized growth (S. cerevisiae deletion strains, locus YNL067W, strain RPL9B, hits give low values)?
Answer: 0.963

Question: What about the normalized growth (S. cerevisiae deletion strains, locus YNL071W, strain lat1, hits give low values) of the same compound?
Answer: 0.96

Question: What about the normalized growth (S. cerevisiae deletion strains, locus YNL128W, strain TEP1, hits give low values) of the same compound?
Answer: 0.969

Question: And the normalized growth (S. cerevisiae deletion strains, locus YNL153C, strain GIM3, hits give low values)?
Answer: 0.911

Question: What about the normalized growth (S. cerevisiae deletion strains, locus YNL183C, strain NPR1, hits give low values) of the same compound?
Answer: 0.143 (active)

Question: What about the normalized growth (S. cerevisiae deletion strains, locus YNL209W, strain ssb2, hits give low values) of the same compound?
Answer: 0.916 (active)

Question: And the normalized growth (S. cerevisiae deletion strains, locus YNL233W, strain BNI4, hits give low values)?
Answer: 0.861 (active)

Question: And the normalized growth (S. cerevisiae deletion strains, locus YNL248C, strain rpa49, hits give low values)?
Answer: 0.95

Question: What about the normalized growth (S. cerevisiae deletion strains, locus YNL250W, strain rad50, hits give low values) of the same compound?
Answer: 0.868 (active)

Question: What about the normalized growth (S. cerevisiae deletion strains, locus YNL271C, strain bni1, hits give low values) of the same compound?
Answer: 0.814 (active)

Question: And the normalized growth (S. cerevisiae deletion strains, locus YNL298W, strain CLA4, hits give low values)?
Answer: 0.439 (active)

Question: What about the normalized growth (S. cerevisiae deletion strains, locus YNL307C, strain MCK1, hits give low values) of the same compound?
Answer: 0.862 (active)

Question: And the normalized growth (S. cerevisiae deletion strains, locus YNL322C, strain KRE1 (second series), hits give low values)?
Answer: 0.963

Question: What about the normalized growth (S. cerevisiae deletion strains, locus YNR049C, strain mso1, hits give low values) of the same compound?
Answer: 0.923

Question: And the normalized growth (S. cerevisiae deletion strains, locus YNR052C, strain pop2, hits give low values)?
Answer: 0.735 (active)

Question: And the normalized growth (S. cerevisiae deletion strains, locus YOL006C, strain TOP1, hits give low values)?
Answer: 0.192 (active)

Question: What about the normalized growth (S. cerevisiae deletion strains, locus YOL012C, strain htz1) of the same compound?
Answer: 1.26

Question: And the normalized growth (S. cerevisiae deletion strains, locus YOL147C, strain pex11, hits give low values)?
Answer: 0.884 (active)

Question: What about the normalized growth (S. cerevisiae deletion strains, locus YOR001W, strain rrp6, hits give low values) of the same compound?
Answer: 0.909

Question: What about the normalized growth (S. cerevisiae deletion strains, locus YOR061W, strain CKA2, hits give low values) of the same compound?
Answer: 0.642 (active)

Question: And the normalized growth (S. cerevisiae deletion strains, locus YOR069W, strain VPS5, hits give low values)?
Answer: 0.797 (active)

Question: And the normalized growth (S. cerevisiae deletion strains, locus YOR070C, strain gyp1, hits give low values)?
Answer: 0.9 (active)

Question: And the normalized growth (S. cerevisiae deletion strains, locus YOR080W, strain dia2, hits give low values)?
Answer: 0.961

Question: What about the normalized growth (S. cerevisiae deletion strains, locus YOR083W, strain WHI5, hits give low values) of the same compound?
Answer: 0.855 (active)

Question: And the normalized growth (S. cerevisiae deletion strains, locus YOR106W, strain vam3, hits give low values)?
Answer: 0.0692 (active)

Question: And the normalized growth (S. cerevisiae deletion strains, locus YOR136W, strain idh2, hits give low values)?
Answer: 0.905 (active)

Question: And the normalized growth (S. cerevisiae deletion strains, locus YOR144C, strain elg1, hits give low values)?
Answer: 0.885 (active)

Question: What about the normalized growth (S. cerevisiae deletion strains, locus YOR184W, strain ser1, hits give low values) of the same compound?
Answer: 0.892

Question: And the normalized growth (S. cerevisiae deletion strains, locus YOR231W, strain MKK1, hits give low values)?
Answer: 0.201 (active)

Question: And the normalized growth (S. cerevisiae deletion strains, locus YOR265W, strain rbl2, hits give low values)?
Answer: 0.897 (active)

Question: What about the normalized growth (S. cerevisiae deletion strains, locus YOR270C, strain vph1, hits give low values) of the same compound?
Answer: 0.287 (active)

Question: What about the normalized growth (S. cerevisiae deletion strains, locus YOR290C, strain snf2, hits give low values) of the same compound?
Answer: 0.863 (active)

Question: What about the normalized growth (S. cerevisiae deletion strains, locus YOR316C, strain cot1, hits give low values) of the same compound?
Answer: 0.908 (active)

Question: And the normalized growth (S. cerevisiae deletion strains, locus YPL051W, strain arl3, hits give low values)?
Answer: 0.721 (active)

Question: What about the normalized growth (S. cerevisiae deletion strains, locus YPL055C, strain LGE1, hits give low values) of the same compound?
Answer: 0.934

Question: What about the normalized growth (S. cerevisiae deletion strains, locus YPL078C, strain atp4, hits give low values) of the same compound?
Answer: 0.939

Question: What about the normalized growth (S. cerevisiae deletion strains, locus YPL106C, strain sse1, hits give low values) of the same compound?
Answer: 0.932

Question: What about the normalized growth (S. cerevisiae deletion strains, locus YPL240C, strain hsp82, hits give low values) of the same compound?
Answer: 0.922 (active)

Question: What about the normalized growth (S. cerevisiae deletion strains, locus YPL256C, strain CLN2, hits give low values) of the same compound?
Answer: 0.265 (active)

Question: What about the normalized growth (S. cerevisiae deletion strains, locus YPR119W, strain clb2, hits give low values) of the same compound?
Answer: 0.92 (active)

Question: And the normalized growth (S. cerevisiae deletion strains, locus YPR141C, strain kar3, hits give low values)?
Answer: 1

Question: And the normalized growth (S. cerevisiae deletion strains, locus YPR163C, strain tif3, hits give low values)?
Answer: 0.538 (active)

Question: What about the normalized growth (S. cerevisiae deletion strains, locus YPR167C, strain met16, hits give low values) of the same compound?
Answer: 0.865 (active)

Question: And the normalized growth (S. cerevisiae deletion strains, strain wtn01, hits give low values)?
Answer: 0.815 (active)

Question: And the normalized growth (S. cerevisiae strains, strain wild type, hits give low values)?
Answer: 0.925
